Compounds with a hit are over-represented: about 2% of the library has one in this group of screens.
FBPA coupling cs = inhibits coupling enzyme system, counter-screen for aldolase hits | 290,000 compounds, 0.67% hits | activity change, negative = inhibition, % at 58.2 µM, hits read low | coupling enzyme system counterscreen, AmpLite Red fluorescence; in the data active means activity change below about -30%
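Compounds tested against the coupling enzymes alone at 57.5 uM final; readout was AmpLite Red fluorescence (525/598 nm) after 20 min at RT.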
HTT cytoprotect = protects HTT-Q103 PC12 cells, measured by ATP; 230,000 compounds, 0.14% hits; PC12 HTT-Q103 induced, cytoprotection, ATP luminescence, 40 h; Potency, µM (top dose mostly 56.4 µM), actives largely listed as activators; further: nearly all actives have a fitted effect of over 45% in size
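Stable PC12 Q103-GFP cells in serum-supplemented, phenol red-free DMEM; induction by tebufenozide at 100 nM final; compound dose series; cell viability quantified luminescently from ATP.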
HttQ103 aggreg = mutant huntingtin aggregation inhibition | AID 1688 | 220,000 compounds, 1.1% hits | Potency, µM (top dose mostly 46.1 µM), hits mostly inhibitors | PC12 HttQ103-GFP aggregates, Acumen cytometry, 40 h; further: nearly all actives have a fitted effect of over 60% in size
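Using laser scanning cytometry, GFP-positive aggregates were counted after lysis of PC12 cells induced with 100 nM tebufenozide to express HTT exon 1 Q103–GFP. Compounds were tested in titration.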
TRb-SRC2 inh = inhibitors of human thyroid hormone receptor beta-SRC2 interaction; P10828; TRbeta-SRC2 peptide binding, fluorescence polarization; receptor liganded with 1 µM T3; Potency, µM (highest dose often 106 µM), actives largely listed as inhibitors; 280,000 compounds, 0.065% hits; AID 1469; further: nearly all actives have a fitted effect of over 50% in size
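Polarization signal, normalized between peptide-alone and full complex controls, measured compound effects on T3-liganded human TRb LBD (0.6 uM) binding 20 nM Texas Red SRC2 peptide after 5 hr.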
KDM4E inh = inhibitors of human JMJD2E histone demethylase; B2RXH2; JMJD2E catalytic domain, FDH-coupled NADH fluorescence (FDH is formaldehyde dehydrogenase); Potency, µM (titrated, usually from 57.1 µM), most hits filed as inhibitors; 230,000 compounds, 1.6% hits; active means well fitted inhibition curve with a large enough effect, not every such curve was filed as active; inconclusive means small, poorly fitted or top-dose-only effect, or another doubt; inactive means no such curve, though single readings can be large or run the other way; further: nearly all actives have a fitted effect of over 50% in size
Target sequence (B2RXH2 1-337 limits assumed): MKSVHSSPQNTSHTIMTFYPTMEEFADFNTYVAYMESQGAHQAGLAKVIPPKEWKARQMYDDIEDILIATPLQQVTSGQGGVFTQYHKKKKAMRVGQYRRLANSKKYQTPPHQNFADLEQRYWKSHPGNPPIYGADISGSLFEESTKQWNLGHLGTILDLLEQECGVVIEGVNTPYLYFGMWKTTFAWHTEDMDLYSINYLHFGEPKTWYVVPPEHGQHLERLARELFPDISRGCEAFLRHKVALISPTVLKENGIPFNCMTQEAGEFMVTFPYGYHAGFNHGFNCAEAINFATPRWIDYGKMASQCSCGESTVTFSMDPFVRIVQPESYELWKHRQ
TR SRC2 fluor cs = Texas Red fluorescence interference in TRb-SRC2 counter-screen. TRb/SRC2 Texas Red total fluorescence interference. Potency, µM (doses to about 106 µM). 280,000 compounds, 0.29% hits. AID 1479; active means well fitted curve in either direction with a large enough effect; inconclusive means small, poorly fitted or top-dose-only effect
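Human TRb ligand-binding domain at 0.6 uM with 20 nM Texas Red SRC2 peptide in Tris buffer containing 1 uM T3 and 5% DMSO, incubated with compound 5 h at ambient temperature. Total fluorescence (555/632 nm) calculated as parallel + 2 × perpendicular.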
Of the large screens only hits and unclear results are named; the others gave an inactive call; ! = not confirmed by another sample; [ ] = another dose, or the depositor's remark. Unless noted, the call rests on the fitted dose curve; in most records, active means well fitted curve in the direction sought with a large enough effect; inconclusive means small, poorly fitted or top-dose-only effect, or another doubt; inactive means no such curve, though single readings can be large; an effect the other way counts as inactive or inconclusive.

COc1ccc2cc3c(N)nn(C(=O)c4ccc(F)cc4Cl)c3nc2c1	none (no result: FBPA coupling cs, HTT cytoprotect, HttQ103 aggreg, KDM4E inh)
CN(C)c1ccc(NC2=C(Cl)C(=O)c3ccccc3C2=O)cc1	FBPA coupling cs -43, HttQ103 aggreg 14µM
CCn1c2ccccc2c2cc(N)ccc21	HttQ103 aggreg inconclusive, KDM4E inh inconclusive
COc1ccc(C2=Nn3c(nnc3-c3ccccc3OC)SC2)c(OC)c1	none (no result: HTT cytoprotect, HttQ103 aggreg, KDM4E inh)
CC(=O)Nc1ccc(OCC(O)CNC2CCCC2)cc1 (centres undefined)	FBPA coupling cs -37.9, HttQ103 aggreg inconclusive
O=C1C(c2c(O)[nH]c3ccccc23)=Nc2ccccc21	HTT cytoprotect inconclusive (no result: HttQ103 aggreg)
Cc1cccc(C#Cc2ccccc2)n1	KDM4E inh 12.6µM! (no result: HttQ103 aggreg)
CC(NC(=O)CCCCCN1C(=O)c2ccccc2C1=O)c1ccc2c(c1)CCCC2 (centres undefined)	none
COc1cccc(CNS(=O)(=O)c2cnc(N)nc2)c1	none (no result: FBPA coupling cs, HTT cytoprotect, HttQ103 aggreg, KDM4E inh)
CCCCCCC(O)CCCCCCCCCCC(=O)O (centres undefined)	none (no result: FBPA coupling cs, HTT cytoprotect, HttQ103 aggreg, KDM4E inh)
CCOc1ccc(Nc2ncnc3ccc([N+](=O)[O-])cc23)cc1	HttQ103 aggreg 7.9µM
CC1(C)CCN2CCC(C)(C)c3c(O)ccc1c32	FBPA coupling cs -30 (no result: HTT cytoprotect, HttQ103 aggreg, TRb-SRC2 inh, KDM4E inh, TR SRC2 fluor cs)
Oc1cc2c(cc1O)C(c1ccccc1)CNCC2 (centres undefined)	HTT cytoprotect inconclusive, KDM4E inh 20µM (no result: HttQ103 aggreg)
O=C1NCC(c2ccccc2)C1C(=O)N/N=C/c1ccc(Cl)s1 (centres undefined)	HttQ103 aggreg 0.112µM (no result: HTT cytoprotect)
O=C1OC(c2ccccc2)/C(=C(/O)c2ccccc2)C1=O (centres undefined)	HTT cytoprotect inconclusive
COc1ccc(-n2cnc(N)c2C(=O)c2cccc([N+](=O)[O-])c2)cc1	HttQ103 aggreg 8.9µM
CCOC(=O)C1CCN(C(=O)C2CCN(C3=NS(=O)(=O)C(c4ccc(C)cc4)=C3CC)CC2)CC1	none (no result: FBPA coupling cs, HTT cytoprotect, HttQ103 aggreg, KDM4E inh)
CCCCNC(=S)N1CCN(C)CC1	KDM4E inh 8.9µM
CCN1CCN(c2ccc(NC(=O)c3ccc([N+](=O)[O-])o3)cc2Cl)CC1	HttQ103 aggreg 12.6µM
CN(C)c1ccccc1C(=O)N1CCCC(C(=O)c2ccc3ccccc3c2)C1 (centres undefined)	HttQ103 aggreg 32µM
C=CCn1c(N)c(C(=O)NCC2CCCO2)c2nc3ccccc3nc21 (centres undefined)	FBPA coupling cs -56
CC(C(Sc1ccccc1N)c1ccccc1)[N+](=O)[O-] (centres undefined)	KDM4E inh 11µM
COC(=O)c1c(C)[nH]c(C=O)c1-c1ccccc1	none
CN1/C(=C\C(=O)COC(=O)Cn2nnc(-c3ccccc3)n2)C(C)(C)c2ccccc21	HttQ103 aggreg 11µM, KDM4E inh inconclusive
CC(=O)C1=C(C)OC(N)=C(C#N)C1c1cc2cccc(C)c2nc1Cl (centres undefined)	FBPA coupling cs -34, KDM4E inh inconclusive

Bioassay records (PubChem)
